Several values for one entry are separate records, joined by “and”; a condition that tells them apart may be missing. Equal entries are not always repeated. Inconclusive results are not listed. Activity calls are given as the source filed them. Unless noted, calls come from the whole dose curve.

Nine compounds from PubChem BioAssay (Tox21) can be followed below.

Test [1] can be described thus: Nuclear factor erythroid 2-related factor 2/antioxidant responsive element (Nrf2/ARE) small molecule agonists: qHTS cell viability counter screen in human keratinocytes (AID 1919968; active = well fitted cell-killing curve with a large enough effect in the repeat runs; note: nearly all actives have a fitted effect of over 55% in size). The gist of the method: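 Parallel cytotoxicity read: KeratinoSens HaCaT cells, compound treatment 23 h, viability by CellTiter-Fluor fluorescence 1 h post-reagent.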
(qHTS replaces the single test concentration by a dilution series.)

The nature of test [2]: Nuclear factor erythroid 2-related factor 2/antioxidant responsive element (Nrf2/ARE) small molecule agonists: luciferase reporter gene qHTS assay in human keratinocytes (AID 1919969). Note: nearly all actives have a fitted effect of over 35% in size. Note: potency is the fitted concentration of half-maximal effect.
The target of test [3] is Gonadotropin-releasing hormone receptor (Homo sapiens) (UniProt P30968). Briefly: Human gonadotropin-releasing hormone receptor (GnRHR) small molecule agonists, calcium flux assay in GnRHR-HEK293 cells (AID 1920063). Note: nearly all actives have a fitted effect of over 35% in size. The method in brief: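 Calcium flux, agonist mode, human GnRHR stably integrated in HEK293; dye 1 h at 37 C before compound; Ex/Em=480/540 kinetic read, 3 min; 15 concentrations, triplicate.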
Chain of Gonadotropin-releasing hormone receptor (Homo sapiens) (P30968 whole entry, looked up): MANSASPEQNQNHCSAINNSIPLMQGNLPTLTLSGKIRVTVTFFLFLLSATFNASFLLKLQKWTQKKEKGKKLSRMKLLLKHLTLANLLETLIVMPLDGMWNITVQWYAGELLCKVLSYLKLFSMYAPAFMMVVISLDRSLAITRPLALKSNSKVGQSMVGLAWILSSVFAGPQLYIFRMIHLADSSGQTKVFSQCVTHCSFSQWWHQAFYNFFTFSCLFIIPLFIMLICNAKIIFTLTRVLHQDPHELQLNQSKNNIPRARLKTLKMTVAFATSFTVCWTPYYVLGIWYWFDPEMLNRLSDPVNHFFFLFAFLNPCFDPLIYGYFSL
In general terms: A change in cytosolic calcium serves as a functional read-out for many receptors and channels.

A short description of test [4]: G protein-coupled receptor (GPCR) small molecule agonists, calcium flux assay: HEK293 wild type cell line counter screen (AID 1920065). The method in brief: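 Non-specific calcium responders were flagged by adding DMSO-dissolved compounds to dye-loaded cells and reading 480/540 nm fluorescence each second for 3 min; ATP served as positive control.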
Test [5] in a line: p53 small molecule agonists, cell-based qHTS assay with human liver microsomes (AID 1963577).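 For activation: p53 response element beta-lactamase reporter cells with liver microsomes plus NADPH.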 Note: potency is the fitted concentration of half-maximal effect. The method in brief: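 With metabolic activation: human liver microsomes (0.5 mg/mL final) plus NADPH (0.5 mg/mL final) added alongside compounds to p53RE-bla cells; 16 h 37 C exposure; beta-lactamase read by LiveBLAzer fluorescence.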
A short description of test [6]: p53 small molecule agonists, cell-based qHTS assay with rat liver microsomes (AID 1963578). Note: potency is the fitted concentration of half-maximal effect. The gist of the method: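 Metabolic activation by rat liver microsomes and NADPH, each 0.5 mg/mL final, added right after compounds to p53RE-bla reporter cells (4,000/well, plated 5 h earlier). 16 h at 37 C, then LiveBLAzer substrate for 2 h at room temperature in the dark; fluorescence read-out.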

A short description of test [7]: p53 small molecule agonists, cell-based qHTS assay with human liver microsomes: qHTS cell viability counter screen (AID 1963579). Note: nearly all actives have a fitted effect of over 45% in size. The method in brief:
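Metabolic activation used human liver microsomes and NADPH, both 0.5 mg/mL final, over 16 hours at 37 C on p53RE-bla cells (4,000/well). Cytotoxicity measured by CellTiter-Glo luminescence, 30 min at room temperature.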

Test [8] is described as follows: p53 small molecule agonists, cell-based qHTS assay with rat liver microsomes: qHTS cell viability counter screen (AID 1963580). Note: nearly all actives have a fitted effect of over 45% in size. The method in brief: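 Cytotoxicity counter screen: intracellular ATP measured by CellTiter-Glo luminescence in the same wells as the beta-lactamase reporter read, on HCT-116 p53RE-bla cells exposed 16 h at 37 C to compounds with rat liver microsomes and NADPH, each 0.5 mg/mL final.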

Test [9] is described as follows: p53 small molecule agonists, cell-based qHTS assay: qHTS cell viability counter screen (AID 1963581). Note: nearly all actives have a fitted effect of over 45% in size. The gist of the method: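 Multiplexed with the reporter read, a CellTiter-Glo step (30 min, room temperature) gauges ATP-based viability of HCT-116 p53RE-bla cells after 16 h compound incubation at 37 C.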
Test [10] in a line: p53 small molecule agonists, cell-based qHTS assay (AID 1963582; active = well fitted activation curve with a large enough effect in the signal ratio in the repeat runs, not every such curve was filed as active; the % refers to the signal ratio). The method in brief:
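Beta-lactamase reporter cells (p53RE-bla) treated with compounds for 16 h at 37 C; FRET substrate, 2 h, room temperature; fluorescence intensity.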

Test [11] deals with 5-hydroxytryptamine receptor 2A (Homo sapiens) (UniProt P28223). The experiment in a line: 5-hydroxytryptamine receptor 2A (HTR2A) small molecule antagonists, cell-based qHTS assay (AID 1963586). Note: nearly all actives have a fitted effect of over 45% in size. The gist of the method:
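CHO cells stably expressing human HTR2A were plated for 18 h at 37 C, then loaded with calcium dye for 1 h. Compounds were preincubated 5 min at room temperature before DOI (4 nM solution) was added. Kinetic fluorescence was read for 3 min.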

Test [12] has the same target. The experiment in a line: 5-hydroxytryptamine receptor 2A (HTR2A) small molecule agonists, cell-based qHTS assay (AID 1963587). Note: nearly all actives have a fitted effect of over 30% in size. The gist of the method:
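CHO cells stably expressing human HTR2A, plated 18 h, loaded with calcium dye 1 h at 37 C. Agonist mode: compounds added and intracellular calcium fluorescence recorded kinetically for 2 min at 1 sec intervals.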

Test [13] concerns the target Muscarinic acetylcholine receptor M1 (Homo sapiens) (UniProt P11229). Briefly: Cholinergic receptor muscarinic 1 (CHRM1) small molecule antagonists, cell-based qHTS assay (AID 1963588). Note: nearly all actives have a fitted effect of over 40% in size. The gist of the method: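 Compounds were tested at 15 concentrations in three independent runs. Dye-loaded CHRM1-CHO cells were exposed 5 min at room temperature before stimulation by acetylcholine added at 50nM. Intracellular calcium was read kinetically on FDSS for 3 min.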

Test [14] is described as follows: cAMP Responsive Elements (CRE) small molecule agonists, cell-based qHTS assay (AID 1963590). The gist of the method:
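Quantitative HTS for CRE agonists: HEK 293T CRE-bla cells, overnight plating, 3 h compound incubation at 37 C/5% CO2, then 2 h room-temperature LiveBLAzer B/G FRET substrate loading.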

The target of test [15] is Beta-2 adrenergic receptor (Homo sapiens) (UniProt P07550). Briefly: Adrenergic beta2 receptor (ADRB2) small molecule antagonists, cell-based qHTS assay (AID 1963592). Note: series mostly up to about 92 µM; nearly all actives have a fitted effect of over 50% in size. The method in brief:
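Assay format: CHO-ADRB2 cells, 18-20hr seeding at 37C/5% CO2, then compound plus 1nM isoproterenol agonist mix for 0.5hr RT. Homogeneous time-resolved fluorescence cAMP detection after 1hr, expressed as 665/615 nm ratio.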

Test [16] has the same target. The experiment in a line: Adrenergic beta2 receptor (ADRB2) small molecule agonists, cell-based qHTS assay (AID 1963593).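 Note: CHO cells stably overexpressing human ADRB2.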 The method in brief: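 CHO cells stably over-expressing ADRB2 were plated overnight at 37C, then dosed with compounds plus a stimulation mix containing 100uM IBMX and 25uM Ro-20-1724 for 0.5hr at room temperature. cAMP was measured by HTRF competition, 1hr.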

Test [17] concerns the target D(2) dopamine receptor (Homo sapiens) (UniProt P14416). The experiment in a line: Dopamine D2 receptor (DRD2) small molecule agonists, cell-based qHTS assay (AID 1963594). Note: nearly all actives have a fitted effect of over 35% in size. The method in brief: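 HEK293 cells stably expressing human DRD2, pre-treated with PDE inhibitor Ro20-1724 (0.1 mM final) and compound 10 min at room temperature, then stimulated with NKH477 (200nM […]) for 30 min. cAMP read by HTRF (665/620 nm).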

Test [18] shares this target. The experiment in a line: Dopamine D2 receptor (DRD2) small molecule antagonists, cell-based qHTS assay (AID 1963595; active = well fitted inhibition curve with a large enough effect in the signal ratio in the repeat runs, with a control signal flat; the % refers to the signal ratio). The gist of the method:
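Readout: HTRF cAMP, cAMP-d2 competing with cellular cAMP for anti-cAMP cryptate, read after 1 h. Cells: DRD2-HEK293. Conditions: 0.1 mM Ro20-1724, 12 nM quinpirole, 200 nM NKH477, 30 min RT.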

Test [19] deals with Muscarinic acetylcholine receptor M1 (Homo sapiens) (UniProt P11229). The experiment in a line: Cholinergic receptor muscarinic 1 (CHRM1) small molecule agonists, cell-based qHTS assay (AID 1963589). Note: nearly all actives have a fitted effect of over 35% in size. The gist of the method: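 qHTS, 15-point titration, 3 independent runs: compounds pin-transferred onto dye-loaded CHRM1-CHO cells (human M1), calcium fluorescence followed every second to detect agonism.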
Chain of Muscarinic acetylcholine receptor M1 (Homo sapiens) (P11229 whole entry, looked up): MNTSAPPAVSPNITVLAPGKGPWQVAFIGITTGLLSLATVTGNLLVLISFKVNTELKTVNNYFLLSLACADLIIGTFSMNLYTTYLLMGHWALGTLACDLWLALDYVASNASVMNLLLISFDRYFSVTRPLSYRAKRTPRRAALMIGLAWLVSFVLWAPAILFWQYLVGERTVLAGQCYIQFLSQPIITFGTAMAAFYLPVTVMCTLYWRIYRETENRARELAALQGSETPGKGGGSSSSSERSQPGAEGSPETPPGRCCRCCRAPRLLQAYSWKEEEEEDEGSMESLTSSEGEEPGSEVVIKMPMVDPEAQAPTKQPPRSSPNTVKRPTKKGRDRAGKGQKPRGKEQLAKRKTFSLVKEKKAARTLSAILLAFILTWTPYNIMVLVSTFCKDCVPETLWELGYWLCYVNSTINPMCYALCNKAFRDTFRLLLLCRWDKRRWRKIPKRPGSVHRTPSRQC

A short description of test [20]: cAMP Responsive Elements (CRE) small molecule antagonists, cell-based qHTS assay (AID 1963591; active = well fitted inhibition curve with a large enough effect in the signal ratio in the repeat runs, not every such curve was filed as active; the % refers to the signal ratio). The gist of the method: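 Fluorescence intensity from cleaved LiveBLAzer B/G substrate (2 h, room temperature) quantified CRE-bla activity in HEK 293T cells exposed 3 h to compound with 0.25 uM final NKH477.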

Chain of Beta-2 adrenergic receptor (Homo sapiens) (P07550 whole entry, looked up): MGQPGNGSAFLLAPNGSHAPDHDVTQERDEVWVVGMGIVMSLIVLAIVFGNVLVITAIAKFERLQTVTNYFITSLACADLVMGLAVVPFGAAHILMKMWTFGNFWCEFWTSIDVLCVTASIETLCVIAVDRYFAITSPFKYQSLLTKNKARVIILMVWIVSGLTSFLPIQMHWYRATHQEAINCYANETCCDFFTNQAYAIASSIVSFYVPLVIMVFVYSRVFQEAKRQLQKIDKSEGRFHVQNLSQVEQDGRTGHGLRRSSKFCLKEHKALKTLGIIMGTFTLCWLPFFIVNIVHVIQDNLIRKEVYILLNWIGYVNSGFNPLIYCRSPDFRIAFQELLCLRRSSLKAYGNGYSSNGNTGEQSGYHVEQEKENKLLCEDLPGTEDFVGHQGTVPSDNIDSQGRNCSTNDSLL
Chain of D(2) dopamine receptor (Homo sapiens) (P14416 whole entry, looked up): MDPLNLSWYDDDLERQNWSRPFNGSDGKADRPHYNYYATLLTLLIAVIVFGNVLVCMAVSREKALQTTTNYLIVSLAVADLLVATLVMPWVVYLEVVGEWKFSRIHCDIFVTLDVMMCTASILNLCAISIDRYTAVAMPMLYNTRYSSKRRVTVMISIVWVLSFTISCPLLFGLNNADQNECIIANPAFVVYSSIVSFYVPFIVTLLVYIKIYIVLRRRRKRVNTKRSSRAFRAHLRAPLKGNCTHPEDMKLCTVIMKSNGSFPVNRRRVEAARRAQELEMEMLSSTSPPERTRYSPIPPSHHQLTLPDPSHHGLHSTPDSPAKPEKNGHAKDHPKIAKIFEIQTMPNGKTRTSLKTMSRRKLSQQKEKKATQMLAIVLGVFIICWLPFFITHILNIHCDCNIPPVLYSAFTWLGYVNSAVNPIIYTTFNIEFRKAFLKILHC
Chain of 5-hydroxytryptamine receptor 2A (Homo sapiens) (P28223 whole entry, looked up): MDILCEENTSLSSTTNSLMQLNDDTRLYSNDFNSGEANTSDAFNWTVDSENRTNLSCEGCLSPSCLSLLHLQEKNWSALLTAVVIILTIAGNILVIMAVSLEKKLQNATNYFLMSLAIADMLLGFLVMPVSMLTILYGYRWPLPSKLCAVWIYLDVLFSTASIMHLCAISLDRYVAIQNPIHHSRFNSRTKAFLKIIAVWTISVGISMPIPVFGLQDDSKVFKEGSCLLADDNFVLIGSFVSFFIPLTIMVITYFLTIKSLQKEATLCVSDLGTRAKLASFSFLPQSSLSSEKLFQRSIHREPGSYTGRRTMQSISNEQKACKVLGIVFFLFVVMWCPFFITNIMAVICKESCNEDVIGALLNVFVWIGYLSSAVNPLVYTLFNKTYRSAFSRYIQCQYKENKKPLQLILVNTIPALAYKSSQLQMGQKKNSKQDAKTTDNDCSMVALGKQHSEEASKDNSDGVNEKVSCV

In the case of `CCCCCCN`, the Potency entry in [1], in test [2], in [3], in [4], in test [5] and in [6] was “inactive” each time. In addition, the Potency entry in test [7], in test [8], in test [9], in test [10], in [11] and in test [12] was “inactive” throughout. The Potency entry in test [13], in test [14], in test [15], in test [16] and in test [17] was “inactive” in each case.
On to `Nc1nc(N)c2nc(-c3ccccc3)c(N)nc2n1`, for which the Potency result in [1], in [2], in [3], in test [4], in test [7] and in [8] was “inactive” in each case. In addition, the Potency entry in [15], in [16], in [17] and in test [18] was “inactive” each time. Also, the Potency was 18.2 µM (active) in test [5]; 29.2 µM (active) and 17.8 µM (active) in [6].
With `C#CC(C)(O)CC(C)C` (configuration not stated), the Potency result in test [1], in test [2], in [3], in test [4], in test [5] and in test [6] was “inactive” throughout. For the same compound, the Potency result in test [7], in test [8], in test [9], in test [10], in [11] and in test [12] was “inactive” throughout. Further, the Potency result in [19], in test [14], in test [20], in test [16] and in test [18] was “inactive” in each case.
On to `CCCCCCCCCCCCCCO`, for which the Potency entry in test [1], in [2], in [3], in test [4], in test [5] and in [6] was “inactive” in each case. Also, the Potency result in test [7], in test [8], in test [9], in [10], in test [12] and in test [13] was “inactive” throughout. Also, the Potency result in [14], in [15], in test [17] and in test [18] was “inactive” in each case.
`CCCCCCCCSCC`: the Potency entry in [1], in [2], in [3], in test [4], in [5] and in [7] was “inactive” throughout. Besides, the Potency entry in test [8], in [9], in test [10], in test [11], in test [12] and in test [13] was “inactive” in each case. Also, the Potency entry in [19], in test [14], in [20], in [15], in test [16] and in test [17] was “inactive” throughout. Besides, the Potency entry in test [18] is “inactive”.
`CC(C)(C)OC(=O)c1cccc(N)c1`: the Potency result in test [1], in test [2], in test [3], in [4], in [5] and in test [6] was “inactive” throughout. Further, the Potency result in test [8], in [9], in test [11], in test [12], in [13] and in [19] was “inactive” each time. Moreover, the Potency result in [14], in test [20], in test [15], in test [16], in [17] and in test [18] was “inactive” in each case.
For `Oc1ccc(/C=C/c2cc(O)cc(O)c2)cc1`, the Potency entry in [1], in [3], in [4], in [5], in test [8] and in [9] was “inactive” each time. Also, the Potency result in test [10], in test [20], in test [15], in [16] and in test [17] was “inactive” in each case. The Potency in [2] is 4.9 µM (active) and 7.7 µM (active) and 11.9 µM (active).
Take `CC1=CC(C)C(C=O)CC1` (configuration not stated): the Potency entry in [1], in [2], in test [3], in [4], in test [5] and in test [6] was “inactive” throughout. The Potency entry in test [7], in test [8], in test [10], in test [11], in [12] and in test [13] was “inactive” throughout. In addition, the Potency entry in test [19], in test [14], in test [20], in [15], in test [16] and in test [17] was “inactive” throughout. For the same compound, in [18], the Potency entry was “inactive”.
Take `CC/C=C\CCOC(=O)CC`: the Potency entry in test [1], in test [2], in test [3], in test [4], in [5] and in test [6] was “inactive” throughout. Also, the Potency result in test [8], in test [9], in test [10], in test [11], in [12] and in test [13] was “inactive” in each case. The Potency result in test [19], in [15], in test [16], in [17] and in test [18] was “inactive” throughout.
